Results as given in PubChem BioAssay AID1274 (Emory University Molecular Libraries Screening Center, 2008).
Out of some 220,000 compounds screened, about 1,100 (0.5%) were called active. The entries come from a sample that favours actives as a whole. Unmarked numbers belong to inactive results.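 How the source made its calls: active means inhibition above about 30% (limit read from the data); inactive means the rest.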

What follows are compounds tested against Neutrophil cytosol factor 1 (Homo sapiens) (UniProt P14598) (assay: blockers of p47phox binding to p22phox – biochemical, uHTS, NADPH oxidase regulatory subunit, primary screen (AID 1274;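 further: 0% = p47phox with labelled peptide and 100% = labelled peptide alone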)). Details: p47phox/p22phox peptide binding, fluorescence polarization, 2 h; at 24.7 µM; stronger effect = higher value.
Chain of Neutrophil cytosol factor 1 (Homo sapiens) (P14598 whole entry, looked up): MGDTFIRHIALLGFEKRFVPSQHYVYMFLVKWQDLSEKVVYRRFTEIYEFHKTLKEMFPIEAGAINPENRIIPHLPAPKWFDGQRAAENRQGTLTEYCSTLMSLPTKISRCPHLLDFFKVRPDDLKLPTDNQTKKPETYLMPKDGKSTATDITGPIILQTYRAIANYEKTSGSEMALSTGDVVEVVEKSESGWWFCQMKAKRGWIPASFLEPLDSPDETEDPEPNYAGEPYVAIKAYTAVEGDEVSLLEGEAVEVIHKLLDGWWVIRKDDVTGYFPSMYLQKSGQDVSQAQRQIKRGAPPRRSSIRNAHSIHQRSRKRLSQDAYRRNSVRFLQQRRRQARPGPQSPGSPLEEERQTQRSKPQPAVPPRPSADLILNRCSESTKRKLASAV

With `COc1ccc(N2C(=O)CNC2=S)cc1` the inhibition was 41.5% (active).
For `Cn1cnnc1SCC(=O)Nc1ccc(N2CCOCC2)cc1`, the inhibition was 50% (active).
In the case of `O=c1[nH]c2ccccc2n2c(-c3ccccc3)nnc12`, the inhibition is reported as 69.6% (active).
`OC(CNCC1CCCO1)Cn1c2ccc(Br)cc2c2cc(Br)ccc21` (stereo not drawn) was tested, and the inhibition was 64% (active).
`O=c1[nH]c(=S)[nH]c2[nH]c(=S)[nH]c12` was tested, and the inhibition was 32.1% (active).
With `CCOc1cc(NC(=O)c2ccco2)c(OCC)cc1NC(=O)COc1ccccc1` the inhibition was 35.5% (active).
With `O=C(NN1C(=O)C2C(C1=O)C1C=CC2C12CC2)c1ccccc1Cl` (stereo not drawn) the inhibition was 43.4% (active).
`CN1/C(=C\C=C2\N=C(c3ccc(F)cc3)OC2=O)C(C)(C)c2ccccc21` was tested, and the inhibition was 149% (active).
For `CC1(OC(=O)CCc2ccccc2)C(=O)C=C2C=C(c3ccc(C#N)cc3)N(CCc3ccccn3)C=C2C1=O` (stereo not drawn), the inhibition was 32.3% (active).

Going from `COc1ccc(N2C(=O)C(Cc3ccccc3)NC2=S)cc1` (stereo not drawn) to `COc1ccc(N2C(=O)CC(SC(C)C)C2=O)cc1` (stereo not drawn), the inhibition rises from -10.2% to -5.28%.

First: Cc1c(C(=O)OC(C)C)sc(NC(=O)c2cccnc2)c1C#N
Second: CC(C)(C)NC(=O)/C(=C/c1cccnc1)NC(=O)c1ccco1
The inhibition of the first is lower: -54.3% for the first, -7.92% for the second.

First: O=C(O)CCC(=O)Nc1ccc(N2CCOCC2)cc1
Second: O=C(CSc1ccc([N+](=O)[O-])cn1)Nc1ccc(N2CCOCC2)cc1
The inhibition of the first is lower: -1.84% for the first, 2.81% for the second.

Compared with `CN1CCN(CCCCOc2ccccc2-c2ccccc2)CC1`, `CCN(C(=O)CN1CCN(Cc2ccccc2)CC1)c1c(N)n(Cc2ccccc2)c(=O)[nH]c1=O` is lower in inhibition: -0.29% for the first, -14.8% for the second.

First: CC(C)=CCCC1(C)C=Cc2c(ccc3c2[nH]c2cc(O)c(C)cc23)O1 (stereo not drawn)
Second: COc1cc(C(=O)NCc2ccc3c(c2)cc(C)n3C)cc(OC)c1OC
The inhibition of the first is lower: -11.9% for the first, 1.37% for the second.

Compared with `CCOC(=O)c1cnc2[nH]c3ccccc3n2c1=O`, `CN1/C(=C\C(=O)c2cccnc2Cl)C(C)(C)c2ccccc21` is lower in inhibition: 0.2% for the first, -37.8% for the second.

Going from `O=[N+]([O-])c1cccc(-c2nnc3c4ccccc4c4ccccc4n23)c1` to `Cn1c(=O)c([N+](=O)[O-])c(Oc2ccccc2)c2ccccc21`, the inhibition rises from -1.55% to 0.11%.

Going from `COc1ccc2oc(N)c(C=O)c(=O)c2c1` to `CN1/C(=C\C(=O)c2oc3ccccc3c2N)C(C)(C)c2ccccc21`, the inhibition falls from -6.85% to -9.12%.

Going from `CC/C(O)=N\S(=O)(=O)c1ccc(N=NN(C)C)cc1` to `CC1CN(S(=O)(=O)c2ccc(C(=O)Nc3sccc3C(N)=O)cc2)CC(C)O1` (stereo not drawn), the inhibition rises from -7.34% to -4.8%.

Going from `COc1ccccc1OCCNC(=O)c1cc([N+](=O)[O-])cc([N+](=O)[O-])c1` to `COc1ccccc1C(=O)NN1C(=O)C2C3C=CC(O3)C2C1=O` (stereo not drawn), the inhibition falls from 5.08% to -8.76%.

Compared with `CCOC(=O)Cn1c(=O)oc2cc(S(=O)(=O)NCC3CCCO3)ccc21` (stereo not drawn), `CCc1cc(Br)ccc1NC(=O)C1CCCO1` (stereo not drawn) is higher in inhibition: -8.76% for the first, -3.52% for the second.

First: CS(=O)(=O)N1CCc2cc(C(=O)Nc3ccccc3)ccc21
Second: COc1ccccc1P(=O)(c1ccccc1)c1ccccc1NC(C)=O (stereo not drawn)
The inhibition of the first is lower: -4.32% for the first, 7.25% for the second.

First: CC(C)Cc1nn2c(=O)cc(O)nc2s1
Second: COCCN1C=C2C(=O)C(C)(OC(=O)C3CCCC3)C(=O)C=C2C=C1c1ccsc1 (stereo not drawn)
The inhibition of the first is lower: -2.97% for the first, 0.87% for the second.

Compared with `Cc1c(C)c(C)c2[nH]c(=S)[nH]c2c1C`, `Cc1cc(=O)[nH]c(=S)[nH]1` is higher in inhibition: -7.18% for the first, -3.01% for the second.

Going from `CCOc1cc(NC(=S)NCc2ccco2)c(OCC)cc1NC(=O)c1ccco1` to `CCOc1cc(NC(=S)NCCCOC)c(OCC)cc1NC(=O)c1ccco1`, the inhibition falls from 4.63% to -10.9%.

Compared with `COc1ccc(/C=C/C(=O)OCC(=O)NCc2cccs2)cc1OC`, `CC(C)CNC(=O)COC(=O)c1ccccc1OCC(=O)Nc1ccc(Br)cc1` is higher in inhibition: -9.49% for the first, 0.42% for the second.

Compared with `COC(=O)Cc1c(O)ccn(Cc2cccc(C(F)(F)F)c2)c1=O`, `C=CCN1C=C2C(=O)C(C)(OC(=O)CCc3ccccc3)C(=O)C=C2C=C1c1ccc(C#N)cc1` (stereo not drawn) is lower in inhibition: -10.6% for the first, -11.9% for the second.

Going from `CC1=CC(C)(C)NC(=S)N1NC(=O)c1ccccc1Cl` to `Cc1ccccc1Nc1scc(-c2ccc(Br)cc2)[n+]1-c1ccccc1C`, the inhibition falls from -1.05% to -1.63%.

Going from `COc1ccc(COCC(O)CN2CCC(C(N)=O)CC2)cc1` (stereo not drawn) to `O=C(O)C1=C[C@H](c2cccs2)C[C@H](OCCCCO)O1`, the inhibition falls from -6.99% to -14.3%.

With `Cc1ccc(C)c(CSc2nc(-c3ccco3)nc3c2c(=O)n(C)c(=O)n3C)c1` the inhibition was -1.58%.
